The list is not random: actives were taken first. Their share in the collection is about 8.7%.
ALOX12 inh = Primary qHTS assay for inhibitors of human arachidonate 12S-lipoxygenase (ALOX12): Round 2. Polyunsaturated fatty acid lipoxygenase ALOX12 (Homo sapiens), P18054. purified 12hLO, xylenol orange hydroperoxide absorbance. Potency, µM (doses to about 108 µM), without a hit: top-dose activity change, negative = inhibition, most hits filed as inhibitors. 580,000 tested, 1.1% active; note: % is set by controls: 0 for no effect and ±100 for the full control effect
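Hydroperoxide product was detected by ferrous iron/xylenol orange as the 573 to 405 nm absorbance ratio. Arachidonic acid at 40 uM (final) was turned over for 30 min at room temperature by 150 nM human 12hLO, pH 7.0 Hepes buffer, after 15 min compound preincubation.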
Sfp PPTase inh = qHTS Assay for Inhibitors of Bacillus subtilis Sfp phosphopantetheinyl transferase (PPTase); Biochemical Sfp PPTase activity, qHTS; Potency, µM, for the others: largest response in the series, negative = inhibition, usual class: inhibitors; AID 1490, 2009; 310,000 tested, 3.5% active; 4'-phosphopantetheinyl transferase ffp (Bacillus subtilis), Q9F4F7;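 note: the enzyme is Sfp with the accession as filed and its product quenches rhodamine fluorescence; 0% = enzyme reaction without inhibitor and -100% = no enzyme wells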
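Fluorescence-quenching assay: 15 nM Sfp-PPTase preincubated 15 min at room temperature with compound, then 5 uM rhodamine-CoA and 12.5 uM BHQ-2-labelled YbbR peptide added. Fluorescence (ex 525/em 598 nm) read at start and after 30 min; difference gives rate.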
G9a block = qHTS Assay for Inhibitors of Histone Lysine Methyltransferase G9a; 350,000 tested, 8.8% active; Potency, µM (highest dose often 102 µM), inactives show top-dose activity, negative = inhibition, most hits filed as inhibitors; Histone-lysine N-methyltransferase EHMT2 (Homo sapiens), Q96KQ7; G9a H3K9 monomethylation, AlphaScreen, 2 h; note: % is set by controls: 0 for no effect and ±100 for the full control effect; nearly all actives have a fitted effect of over 75% in size
Target sequence (Q96KQ7 913-1193 limits assumed): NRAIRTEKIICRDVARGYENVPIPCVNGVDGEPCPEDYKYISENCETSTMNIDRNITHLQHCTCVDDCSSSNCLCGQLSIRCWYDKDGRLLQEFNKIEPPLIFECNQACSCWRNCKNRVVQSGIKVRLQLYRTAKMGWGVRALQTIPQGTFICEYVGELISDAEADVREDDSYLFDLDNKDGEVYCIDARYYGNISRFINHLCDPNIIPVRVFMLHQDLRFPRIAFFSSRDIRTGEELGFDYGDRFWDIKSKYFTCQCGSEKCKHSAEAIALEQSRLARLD
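Methyltransferase reactions run at room temperature for 2 h (20 nM enzyme, 500 nM biotin-H3K9 peptide, 20 uM SAM) after a 15 min compound preincubation; product detected by AlphaScreen beads and anti-H3K9me1 antibody.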
HP1b chromo inh = HTS for Inhibitors of HP1-beta Chromodomain Interactions with Methylated Histone Tails. Chromobox protein homolog 1 (Homo sapiens), P83916. AlphaScreen HP1-beta / biotin-H3K9me3 peptide binding. 390,000 tested, 0.56% active. Potency, µM (highest dose often 114 µM), without a hit: at the top dose activity change, negative = inhibition, actives largely listed as inhibitors. AID 540317, 2011; note: nearly all actives have a fitted effect of over 70% in size
Target sequence (P83916 whole entry, looked up): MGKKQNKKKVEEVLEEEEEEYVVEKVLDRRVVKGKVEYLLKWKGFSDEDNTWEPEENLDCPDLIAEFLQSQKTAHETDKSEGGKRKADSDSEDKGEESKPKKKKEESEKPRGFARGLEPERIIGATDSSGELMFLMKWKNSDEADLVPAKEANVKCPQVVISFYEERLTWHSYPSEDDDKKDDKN
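Compound inhibition of the preformed complex between 50 nM HP1-beta and 50 nM biotinylated H3K9me3 peptide was read by AlphaScreen. Buffer was PBS pH 7.4 with 0.01% Tween-20. Incubations ran 30 min at room temperature, with 10 ug/mL donor/acceptor beads.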
BAZ2B inh = qHTS Assay for Inhibitors of BAZ2B; Bromodomain adjacent to zinc finger domain protein 2B (Homo sapiens), Q9UIF8; AlphaScreen BAZ2B-H3K14Ac peptide displacement; Potency, µM (doses to about 114 µM), without a hit: top-dose activity change, negative = inhibition, most hits filed as inhibitors; 360,000 tested, 4.4% active; AID 504333, 2011; note: % is set by controls: 0 for no effect and ±100 for the full control effect; nearly all actives have a fitted effect of over 60% in size
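BAZ2B (50 nM) with biotin-H3(5-23)K14Ac peptide (50 nM) in PBS pH 7.4, 0.01% Tween-20, preformed 30 min, then compound 30 min at room temperature; top concentration 110uM. AlphaScreen streptavidin donor/nickel chelate acceptor beads (10 ug/mL final), 20 min dark, signal read.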
JMJD2A Tudor = qHTS Assay for Inhibitors of JMJD2A-Tudor Domain; 390,000 tested, 4.4% active; AlphaScreen JMJD2A-Tudor / H3K4me3 peptide binding; Lysine-specific demethylase 4A (Homo sapiens), O75164; Potency, µM (top dose mostly 114 µM), inactives show top-dose activity change, negative = inhibition, usual class: inhibitors; note: % is set by controls: 0 for no effect and ±100 for the full control effect; nearly all actives have a fitted effect of over 50% in size
The depositor's hits bear a star; u = inconclusive; x = no result shown; [ ] = another dose, or the depositor's remark. Calls come from the whole dose curve; as a rule, active = well fitted curve in the direction sought with a large enough effect; inconclusive = small, poorly fitted or top-dose-only effect, or another doubt; inactive = no such curve, though single readings can be large; an effect the other way counts as inactive or inconclusive. Potency is the fitted concentration of half-maximal effect.

SMILES	ALOX12 inh	Sfp PPTase inh	G9a block	HP1b chromo inh	BAZ2B inh	JMJD2A Tudor
COc1ccccc1N1CCN(C(=O)c2ccc3[nH]c4c(c3c2)CCCC4)CC1	7%	-21%	u	u	45µM*	50µM*
CCOc1cc(C2CC(=O)NC3=C2C(=O)C(C(=O)OC)C(C)C3)cc(Br)c1O (stereo not drawn)	0%	50µM*	45µM*	18%	-7%	-15%
NC(=O)c1c(NC(=O)C2CC=CCC2C(=O)O)sc2c1CCCCC2 (stereo not drawn)	19%	35µM*	8.9µM*	u	u	56µM*
CCOc1ccc(C(=O)NCCn2cc(SCC(=O)Nc3cc(C)on3)c3ccccc32)cc1	0%	u	-7%[59 µM]	19%	79µM*	-19%
Nc1ccc(N=Nc2ccccc2)c2cccnc12	230%	-22%	13µM*	16µM*	7.9µM*	32µM*
CC(C)c1ccc(O)c(NC(=O)c2cncc(Br)c2)c1	-29%	5%	40µM*	35%	12%	-25%
O=C(c1ccc(Cl)cc1)N1CCC2(Cc3ccccc3CNC2=O)C1 (stereo not drawn)	9%[6.33 µM]	x	x	x	x	x
N/C(=N\OS(=O)(=O)c1ccc(Br)cc1)c1ccncc1	u	17%	40µM*	-38%	2%	-27%
CC1CCCCN1S(=O)(=O)c1ccc2[nH]c(=O)cc(C(=O)NCCCN3CCCCCC3)c2c1 (stereo not drawn)	-6%	-1%	79µM*	12%	-16%[57.1 µM]	-35%
CCOc1cc(C2Nc3cccc4cccc(c34)N2)ccc1O	x	-12%	10µM*	-35%	u	-33%
CC(C)(C)c1ccc(CSc2nnc(-c3ccccn3)n2Cc2ccco2)cc1	0%	32µM*	-5%[12.7 µM]	21%	u	-23%
CC(C)(C)NC(=O)C[C@@H]1CCNC[C@@H]1Cc1cc(-c2ccc(C(C)(C)C)cc2)on1	35µM*	x	x	x	x	x
COc1cccc(CC(=O)N2CCC3(CC2)OC(=O)N(Cc2ccccc2F)C3(C)c2ccccc2)c1 (stereo not drawn)	5%	x	x	x	x	x
Clc1ccc(CN(CCCNc2ncnc(NCCCc3cnc[nH]3)n2)c2ccc(Br)cn2)cc1Cl	x	x	x	x	x	35µM*
NC(=O)c1c(NC(=S)Nc2ccc(F)cc2)sc2c1CCCC2	u	22µM*	22µM*	-5%	-21%	-4%
N#Cc1cccc(CN2CCOCCNC(=O)CC2)c1	110%	x	x	x	x	x
COc1ccc(CC(=O)Nc2ccc([C@@H](O)[C@H]3COCC(=O)N3Cc3ccccc3OC)cc2)cc1	-11%	x	x	x	x	x
Cc1cccc2c1NC(=O)C2(O)c1c[nH]c2ccccc12 (stereo not drawn)	21%	x	x	x	x	x
CCOC(=O)c1cc(S(=O)(=O)Nc2ccc(C)cc2Cl)[nH]n1	-7%	x	8.9µM*	13%[57 µM]	79µM*	-33%
Cc1ccc(NC(=S)NNC(=S)NC2CCCCC2)cc1	u	40µM*	u	-14%	-14%	u
CC1CC(=O)NN1C(=O)c1ccccc1 (stereo not drawn)	u	10%	79µM*	-17%	79µM*	28µM*
CN(C)c1ccc(CNC(=O)c2cc3ccccn3n2)cc1	-17%	x	16µM*	-12%	u	u
O=C(O)/C=C/C(=O)Nc1ccc(C(=O)c2ccccc2)cc1	-14%	1%	-37%	26%	-13%	-20%
CC[n+]1c(C)cc2c(sc3ccccc32)c1C	u	11%	22µM*	44%	-19%	u
Oc1cccc(Nc2nc(O)c(/C=C3\C=Nc4ccccc43)s2)c1	-14%	-24%	50µM*	11%	u	-24%[11.4 µM]
SMILES	ALOX12 inh	Sfp PPTase inh	G9a block	HP1b chromo inh	BAZ2B inh	JMJD2A Tudor
O=[N+]([O-])c1ccc(CN2CCN(c3ccc(F)cc3)CC2)o1	u	-44%	u	u	u	11µM*
COc1ccc(OC)c(CNC(=O)c2ccc3c(c2)c(C)c(C)n3Cc2ccc(Cl)cc2)c1	-11%	x	-44%[59 µM]	11%	-33%	u
O=C(Nc1ccccc1-c1nc(Cc2ccccc2)no1)c1cccnc1	8%	x	x	x	x	x
C=CCNC(=S)Nc1ccc2nsnc2c1	0%	10%	6%[59 µM]	38%	5%	-10%
CCOc1ccccc1CN1CCC2(CCN(C(=O)COC)CC2)Oc2ccccc21	-2%	x	x	x	x	x
COc1ccc(CNC(=O)CSc2ncc(S(=O)(=O)c3ccc(Br)cc3)c(=O)[nH]2)cc1	-18%	x	-7%[59 µM]	22%	-1%	-14%
CCOC(=O)CNC(=O)O[C@H]1C(=O)c2ccc(OC)cc2O[C@@H]1c1ccc2c(c1)OCO2	x	8%	x	x	x	x
Cc1cc(C)c2oc(-c3cc(NC(=O)C(C)(C)C)ccc3O)nc2c1	54%	x	x	x	x	x
Cc1ccc(N2C(=O)CCS2(=O)=O)cc1S(=O)(=O)NC1CCCC1	-18%	x	x	x	x	x
CC(C)C(NC(=O)c1nn(C)c(=O)c2ccccc12)c1ccccc1 (stereo not drawn)	-30%	x	x	x	x	x
CCCn1nnnc1NCc1ccc(N(CC)CC)cc1	10%	-1%	16µM*	0%	u	-26%
Cc1nnc(-c2cc(-c3cccc(CO)c3)ccn2)n1CCN1CCOCC1	45%[176 µM]	x	x	x	x	x
Cc1nn(-c2ccccc2)c(Cl)c1/C=N/Nc1ccc(Cl)c(C(=O)O)c1	-16%	2%	3.5µM*	u	u	u
COc1ccc(S(=O)(=O)N2CCN(c3ccccn3)CC2)cc1OC	9%	9%	3%[59 µM]	18%	-19%	-1%
COc1cc(O)c(C(CCN2CCN(c3ccccc3)CC2)c2ccc(N(C)C)cc2)c(OC)c1 (stereo not drawn)	u	-9%	u	20µM*	7.9µM*	10µM*
CCc1nnc(Cn2cnc3scc(-c4ccccc4)c3c2=O)o1	18%	x	x	x	x	x
CCOC(=O)C(=O)N/N=C/c1ccco1	u	-11%	x	19%	-8%	-3%
